High-throughput results deposited in PubChem by Johns Hopkins Ion Channel Center.
CHT allo act – allosterically activates the human high affinity choline transporter; B-score at 10 µM; Q9GZV3; 310,000 compounds, 0.49% hits; CHT-expressing cells, membrane potential dye, choline EC20; hits give high values; LV-AA mutant CHT in HEK293 cells;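 active = initial fluorescence not abnormally high and integrated response B-score, plate-corrected, over 3 SD above library mean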
TMEM16A inh – inhibitors of mouse TMEM16A calcium-activated chloride channel. Q8BHY3. HEK293 TMEM16A/YFP iodide influx fluorescence, ionomycin. normalized B-score (activity score, 25-100; higher = stronger inhibition) at 10 µM. 310,000 compounds, 1.2% hits. AID 588511;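 active = ratio plate-corrected score three or more library SD toward inhibition, starting fluorescence score within five deviations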;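 note: score derived from kinetic fluorescence span divided by baseline fluorescence per well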
Target sequence (Q8BHY3 whole entry, looked up): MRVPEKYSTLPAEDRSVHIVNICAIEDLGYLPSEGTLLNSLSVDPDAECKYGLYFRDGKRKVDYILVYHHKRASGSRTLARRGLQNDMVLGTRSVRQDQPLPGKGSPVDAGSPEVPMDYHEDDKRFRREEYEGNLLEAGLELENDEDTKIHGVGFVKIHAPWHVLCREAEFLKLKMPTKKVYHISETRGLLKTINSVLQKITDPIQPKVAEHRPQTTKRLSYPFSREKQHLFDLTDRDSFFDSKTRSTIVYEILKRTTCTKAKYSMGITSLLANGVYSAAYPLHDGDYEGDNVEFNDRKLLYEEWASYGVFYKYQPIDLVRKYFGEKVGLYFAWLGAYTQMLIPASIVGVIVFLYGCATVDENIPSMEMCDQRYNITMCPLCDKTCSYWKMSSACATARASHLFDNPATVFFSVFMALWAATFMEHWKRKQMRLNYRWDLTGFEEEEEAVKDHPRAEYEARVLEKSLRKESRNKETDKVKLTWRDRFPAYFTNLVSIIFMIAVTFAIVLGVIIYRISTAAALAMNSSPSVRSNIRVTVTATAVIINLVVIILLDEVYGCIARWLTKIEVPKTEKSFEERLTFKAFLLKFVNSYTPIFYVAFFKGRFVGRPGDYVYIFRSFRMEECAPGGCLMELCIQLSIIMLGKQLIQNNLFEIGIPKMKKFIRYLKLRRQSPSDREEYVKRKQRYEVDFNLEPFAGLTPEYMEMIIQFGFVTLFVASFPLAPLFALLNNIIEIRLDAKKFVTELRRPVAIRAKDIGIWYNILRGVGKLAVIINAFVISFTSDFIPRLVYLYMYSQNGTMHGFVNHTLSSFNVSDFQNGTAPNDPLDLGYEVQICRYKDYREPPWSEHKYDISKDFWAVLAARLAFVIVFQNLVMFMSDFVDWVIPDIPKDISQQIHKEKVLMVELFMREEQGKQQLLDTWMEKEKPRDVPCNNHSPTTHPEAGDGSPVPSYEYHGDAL
CHT block – inhibits the human high affinity choline transporter; 310,000 compounds, 0.86% hits; CHT-expressing cells, membrane potential dye, choline response; hits give low values; B-score at 10 µM;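 active = B-score over 3 SD under the library average, and starting fluorescence ratio not unusually high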;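 note: choline stimulus applied at its EC90 after an EC20 pre-addition; B-score computed on integrated fluorescence ratio after choline addition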
ANO1 activ – activators or potentiators of mouse TMEM16A chloride channel. B-score at 10 µM. Q8BHY3. HEK293 TMEM16A/YFP-H148Q/I152L, iodide quench fluorescence; hits give low values. 340,000 compounds, 0.3% hits. AID 623877;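 active = fluorescence-ratio B-score plate-corrected deviation score at least 3 library SD below zero, with starting fluorescence score within 5 deviations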;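 note: channel opened by trigger with iodide after compound preincubation; score built on the fluorescence ratio of max minus min over baseline; more negative score means more quench and so TMEM16A activation or potentiation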
CHT block conf – confirmation of human choline transporter CHT inhibitors. AID 493221. shares compounds with CHT block. CHT-expressing cells, choline membrane potential dye; LV-to-AA substituted CHT, HEK293 cells. 2,400 compounds, 70% hits. CHT activity remaining % of control (hits give low values), % at 10 µM;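 active = choline transporter activity left, mean of duplicates at 10 µM, below buffer-only control mean minus 3 SD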;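 note: depolarization triggered by choline at its EC90 following an EC20 pre-addition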
HEK293 MPD ctr – CHT inhibitor counter-screen hit in parental HEK293 cells | shares compounds with CHT block | membrane potential dye, choline response; active = decrease or increase beyond buffer ±3SD | membrane potential ratio readout (active if shifted either direction beyond buffer ±3SD; no single direction) at 10 µM | 2,400 compounds, 4% hits | AID 493222;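 note: parental cells lack the transporter so any hit is non-specific; ratio is peak minus trough fluorescence over baseline after EC90 choline challenge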
Of the large screens only hits and unclear results are named; the others gave an inactive call (follow-up assays come after a bar, where shown). The list is not random: actives were taken first. Their share in the collection is about 2.3%.

CCSc1nc2sc3c(c2c(=O)n1-c1ccccc1)CCN(C(C)C)C3	none
CCOC(=O)c1cc(C(=O)NC(C)c2ccccc2)c(C)[nH]c1=O (centres undefined)	CHT block -7.4 | CHT block conf 14% | HEK293 MPD ctr inactive
O=C(c1c(O)c2ccccc2oc1=O)C1CCCCC1	CHT block -7.47 | CHT block conf 58.3% | HEK293 MPD ctr inactive
CCOc1ccc(/C=C2\SC(=S)N(NS(=O)(=O)c3ccc(C)cc3)C2=O)cc1OC	CHT block -6.1 | CHT block conf 60% | HEK293 MPD ctr inactive
COC(=O)c1scc(C)c1NC(=O)C(Cl)c1ccccc1 (centres undefined)	none
COc1cc(CCNC2=CC(=O)c3ncccc3C2=O)ccc1O	none (no result: CHT allo act, TMEM16A inh, CHT block)
CC(C)c1ccc(/C=C/C(=O)Nc2nc3ccc([N+](=O)[O-])cc3s2)cc1	none
Cc1nnc(SCC(=O)Nc2sc3c(c2C(=O)c2ccccc2)CCCC3)s1	CHT allo act 8.1
Fc1ccccc1COc1ccc(Br)cc1CNCc1ccncc1	CHT block -5.48 | CHT block conf 70.1% | HEK293 MPD ctr inactive
CN1CCN(C(=O)CCN2C(=O)/C(=C/c3cccc(Br)c3)SC2=S)CC1	CHT block -5.2 | CHT block conf 70% | HEK293 MPD ctr inactive
CCN1CCN(c2c(Cl)cccc2NC(=O)c2cccs2)CC1	none
C=C1CC2C3CC[C@@]4(OCOC45COCO5)[C@@]3(C)C(O)CC2[C@@]2(C)CCC(=O)C=C12 (some centres undefined)	none
Cc1ccccc1N/N=C/c1c(C)nc2ccccn12	CHT block -13 | CHT block conf inactive | HEK293 MPD ctr inactive
Cc1ccc(-n2cc(CN3CCN(Cc4nccn4C)CC3)c(-c3cccc(C)c3)n2)cc1	CHT block -5.6 | CHT block conf 27% | HEK293 MPD ctr inactive
CN(C)c1ccc(N=Nc2nc3ccccc3n2C)cc1	none
Cc1cccc(NC(=O)c2ccccc2O)c1C	TMEM16A inh 25, CHT block -6.4 | CHT block conf 69% | HEK293 MPD ctr inactive
O=C(CN1CCCCCC1)Nc1ccc(Br)cn1	none
CC(C)(C)S(=O)(=O)/C(C#N)=N/Nc1ccc(Cl)cc1	CHT block -5.5 | CHT block conf 46.7% | HEK293 MPD ctr inactive
Cc1cc(Cl)ccc1OCCCC(=O)N1CCN(C(=O)c2ccco2)CC1	CHT block -5.3 | CHT block conf 68.1% | HEK293 MPD ctr inactive
CCOC(=O)c1c(N)sc(N)c1C(=O)OCC	none
Cc1ccc2cc(C#N)c(N3CCCC3)nc2c1C	none (no result: ANO1 activ)
CCN1CCN(c2ncnc3sc4c(c23)CCC(C)C4)CC1 (centres undefined)	none
Cc1ccc(-c2csc(NC(=O)c3cccc(C)c3)c2C(=O)O)cc1	CHT block -7.71 | CHT block conf 42.6% | HEK293 MPD ctr inactive
CC(C)(O)C#Cc1ccc(CN2CCCC(CNC(=O)c3ccco3)C2)cc1 (centres undefined)	none
O=C(C[C@H]1C/C=C\CCC(=O)OC[C@H]2CCCN2C1=O)NCCO	none (no result: CHT allo act, TMEM16A inh, CHT block)
O=C(CSc1nc2c(c(=O)n1-c1ccc(Cl)cc1)SCC2)N1CCCC1	CHT block -6.8 | CHT block conf inactive | HEK293 MPD ctr inactive
Cc1oc(-c2ccc(Cl)cc2)nc1CS(=O)CC(=O)NC(C)c1ccccc1 (centres undefined)	CHT block -6.46 | CHT block conf 39.3% | HEK293 MPD ctr inactive
O=C(O)c1cnn(-c2nc(-c3cccc(F)c3)cs2)c1C(F)(F)F	none
CC1(c2ccccc2)CC(C)(C)N2C(=O)C(=O)c3cccc1c32 (centres undefined)	CHT block -5.31 | CHT block conf inactive | HEK293 MPD ctr inactive
COc1ccc(CNC(=O)CN(C(=O)Cn2nnc(-c3ccccc3F)n2)c2ccc(C)cc2)cc1	CHT block -5.2 | CHT block conf inactive | HEK293 MPD ctr inactive
COc1ccccc1OCC(=O)NCCS(=O)(=O)N1CCN(c2ccccc2)CC1	CHT block -6.9 | CHT block conf 58.5% | HEK293 MPD ctr inactive
CCCc1cc(=O)[nH]c(SCc2cc(C(=O)OC)c(C)o2)n1	CHT block -5.98 | CHT block conf inactive | HEK293 MPD ctr inactive
O=C(CSc1nc(N2CCOCC2)nc(N2CCOCC2)n1)Nc1ccc([N+](=O)[O-])cc1	none
CCN(C(=O)COn1nnc2ccc(S(=O)(=O)N(C)C)cc21)C1CCS(=O)(=O)C1 (centres undefined)	none (no result: CHT allo act, TMEM16A inh, CHT block)
COc1ccccc1NS(=O)(=O)c1ccc(O)c(C(N)=O)c1	none
CC(=O)NC(CC(=O)NCCN1C(=O)S/C(=C\c2ccccc2)C1=O)c1ccccc1 (centres undefined)	CHT block -5.7 | CHT block conf 57% | HEK293 MPD ctr inactive
O=C(Nc1cccc(C(F)(F)F)c1)c1cccnc1NCCO	none
CCCCNc1nc(N)ncc1[N+](=O)[O-]	none
CC(=O)Nc1cccc(NC(=O)CN2c3cccc4cccc(c34)S2(=O)=O)c1	none (no result: CHT allo act, TMEM16A inh, CHT block)
COc1ccc([C@H]2/C=C\CN(S(=O)(=O)c3ccc4ccccc4c3)[C@@H](C)C(=O)N2Cc2ccc(F)cc2)cc1	none
CCCNC(=O)c1ccc(COc2ccc(C)cc2)o1	CHT block -5.02 | CHT block conf 51.9% | HEK293 MPD ctr inactive
Cc1ccc(Nc2nnc(-c3ccc(N4CCOCC4)c([N+](=O)[O-])c3)c3ccccc23)cc1	CHT block -5.39 | CHT block conf 59.0% | HEK293 MPD ctr inactive
O=C(NC(=O)c1c(Cl)cccc1Cl)Nc1ccc(Oc2cccnc2)nc1	none
Cc1cccc(-c2cc3nc(C)c(C)c(NCCCn4ccnc4)n3n2)c1	none
CCCCNC(=O)c1ccc2c(OCC)n(CCCC)nc2c1	CHT block -7.1 | CHT block conf 57% | HEK293 MPD ctr inactive
CC(=O)NCCc1nc2cc(NC(=O)c3ccc([N+](=O)[O-])cc3)ccc2n1C	none
COc1cccc(OC)c1C(=O)Nc1ccnn1C	none
O=C(CS(=O)c1ccc(C(F)(F)F)cc1[N+](=O)[O-])Oc1ccccc1 (centres undefined)	CHT block -5 | CHT block conf -5.7% | HEK293 MPD ctr inactive
Cc1cc(=O)[nH]c(N2CCN(C(=O)c3ccco3)CC2)n1	none
